Assay results from the supplement of paper PMC10849652.
About 8,800 targets were measured; listed, in parts, are those with a hit and a random draw of the rest. About 0.5% of all pairs of compound and target were hits.

How the values were obtained:
Assay in all cases: log2 fold change, soluble protein after heating vs DMSO (PISA); higher = thermal stabilisation; K562 lysate, 10 uM; active = over 0.2 and 3.5 SD of the protein, either way, in both replicates (recomputed)
encorafenib = compound: COC(=O)N[C@@H](C)CNc1nccc(-c2cn(C(C)C)nc2-c2cc(Cl)cc(NS(C)(=O)=O)c2F)n1 [encorafenib]
Outline: (§1)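 The values are log-two fold changes in thermal stability compared with solvent controls and come from duplicates. They were obtained by TMTpro 16plex LC-MS/MS, with channel sums equalised, on the supernatant after 21,000xg for 90 min. That supernatant came from crude K562 extract at 1 mg/mL protein treated with 10 μM compound for 30 min, heated for 3 min across 48°C-58°C, pooled and brought to 0.5% NP-40 at 4°C.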

[1] = compound: COC(=O)[C@H](CCSC)NC(=O)C1=C(C=C(C=C1)NC[C@H](CS)N)C2=CC=CC=C2
Outline: as §1

alisertib = compound: COc1cc(Nc2ncc3c(n2)-c2ccc(Cl)cc2C(c2c(F)cccc2OC)=NC3)ccc1C(=O)O [alisertib]
Outline: as §1

[2] = compound: COc1cc2nc(-c3cc(F)ccc3O)nc(N[C@@H]3CNC[C@H]3C(C)(C)O)c2cc1OC
Outline: as §1

gefitinib = compound: COc1cc2ncnc(Nc3ccc(F)c(Cl)c3)c2cc1OCCCN1CCOCC1 [gefitinib]
Outline: as §1

lapatinib = compound: CS(=O)(=O)CCNCc1ccc(-c2ccc3ncnc(Nc4ccc(OCc5cccc(F)c5)c(Cl)c4)c3c2)o1 [lapatinib]
Outline: as §1

pictilisib = compound: CS(=O)(=O)N1CCN(Cc2cc3nc(-c4cccc5[nH]ncc45)nc(N4CCOCC4)c3s2)CC1 [pictilisib]
Outline: as §1

tozasertib = compound: Cc1cc(Nc2cc(N3CCN(C)CC3)nc(Sc3ccc(NC(=O)C4CC4)cc3)n2)n[nH]1 [tozasertib]
Outline: as §1

bafetinib = compound: Cc1ccc(NC(=O)c2ccc(CN3CC[C@H](N(C)C)C3)c(C(F)(F)F)c2)cc1Nc1nccc(-c2cncnc2)n1 [bafetinib]
Outline: as §1

alvocidib = compound: CN1CC[C@H](c2c(O)cc(O)c3c(=O)cc(-c4ccccc4Cl)oc23)[C@H](O)C1 [alvocidib]
Outline: as §1

Tubastatin A = compound: CN1CCc2c(c3ccccc3n2Cc2ccc(C(=O)NO)cc2)C1 [Tubastatin A]
Outline: as §1

[3] = compound: CNC(=O)C1=CC=CC=C1NC2=NC(=NC=C2Cl)NC3=C(C=C(C=C3)N4CCOCC4)OC
Outline: as §1

defactinib = compound: CNC(=O)c1ccc(Nc2ncc(C(F)(F)F)c(NCc3nccnc3N(C)S(C)(=O)=O)n2)cc1 [defactinib]
Outline: as §1

[4] = compound: CNc1nc(-c2ccc3c(N)n[nH]c3c2)cc(N2C[C@@H](C(=O)NC3CCCCC3)CC[C@H]2C)n1
Outline: as §1

crizotinib = compound: C[C@@H](Oc1cc(-c2cnn(C3CCNCC3)c2)cnc1N)c1c(Cl)ccc(F)c1Cl [crizotinib]
Outline: as §1

[5] = compound: C[C@H](C1=CC=C(C=C1)C(=O)NC2=C3C=CNC3=NC=C2)N
Outline: as §1

duvelisib = compound: C[C@H](Nc1ncnc2nc[nH]c12)c1cc2cccc(Cl)c2c(=O)n1-c1ccccc1 [duvelisib]
Outline: as §1

gandotinib = compound: Cc1cc(Nc2cc(CN3CCOCC3)c3nc(C)c(Cc4ccc(Cl)cc4F)n3n2)n[nH]1 [gandotinib]
Outline: as §1

doramapimod = compound: Cc1ccc(-n2nc(C(C)(C)C)cc2NC(=O)Nc2ccc(OCCN3CCOCC3)c3ccccc23)cc1 [doramapimod]
Outline: as §1

[6] = compound: Cc1cccc(CC(=O)N2CCc3c2ccc(-c2cn(C)c4ncnc(N)c24)c3F)n1
Outline: as §1

Measured: log2 fold change

HMGN5 (UniProt Q5JSK9)
inactive: encorafenib 0.055 | [1] -0.111 | alisertib 0.049 | [2] 0.055 | gefitinib 0.063 | lapatinib -0.04 | pictilisib 0.017 | tozasertib 0.074 | bafetinib -0.04

ITM2B (UniProt Q9Y287)
Chain of UniProt Q9Y287 (Q9Y287 whole entry, looked up): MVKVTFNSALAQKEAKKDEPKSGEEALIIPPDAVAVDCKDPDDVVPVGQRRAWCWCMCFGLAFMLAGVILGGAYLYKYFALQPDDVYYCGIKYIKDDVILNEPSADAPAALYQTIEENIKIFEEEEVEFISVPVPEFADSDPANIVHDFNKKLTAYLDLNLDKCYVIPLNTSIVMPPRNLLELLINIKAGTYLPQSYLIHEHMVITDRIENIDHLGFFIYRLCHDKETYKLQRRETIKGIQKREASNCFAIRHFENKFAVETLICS
inactive: alvocidib 0.015 | Tubastatin A 0.007 | [3] 0.037 | defactinib 0.16 | [4] 0.074 | alisertib 0.006 | gefitinib 0.008 | pictilisib -0.087 | crizotinib 0.005 | [5] -0.061 | duvelisib 0.033 | gandotinib -0.037 | doramapimod 0.007 | bafetinib -0.032 | [6] 0.138

HNRNPD (UniProt D6RF44)
inactive: alisertib -0.006 | gefitinib -0.014 | crizotinib -0.086 | doramapimod 0

GSK3B isoform 2 (UniProt P49841)
Chain of UniProt P49841 (P49841 whole entry, looked up): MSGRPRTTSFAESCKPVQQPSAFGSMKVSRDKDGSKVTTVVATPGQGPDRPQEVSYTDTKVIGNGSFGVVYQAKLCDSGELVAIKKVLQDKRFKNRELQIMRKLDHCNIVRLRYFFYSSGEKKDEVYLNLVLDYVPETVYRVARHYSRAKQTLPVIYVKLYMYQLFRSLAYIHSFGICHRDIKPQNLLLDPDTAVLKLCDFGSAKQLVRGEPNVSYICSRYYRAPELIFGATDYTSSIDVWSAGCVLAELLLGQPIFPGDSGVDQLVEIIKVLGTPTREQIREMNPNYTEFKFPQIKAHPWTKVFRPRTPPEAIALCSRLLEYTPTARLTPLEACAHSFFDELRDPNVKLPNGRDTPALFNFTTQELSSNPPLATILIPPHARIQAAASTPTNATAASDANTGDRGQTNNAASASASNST
inactive: alvocidib 0.518 | Tubastatin A -0.077 | [3] 0.015 | defactinib 0.562 | [4] 0.114 | encorafenib 0.425 | [1] -0.114 | [2] 0 | gefitinib 0.029 | lapatinib -0.083 | pictilisib 0.191 | crizotinib 0.003 | [5] 0.018 | duvelisib -0.02 | gandotinib 0.59 | tozasertib -0.078 | doramapimod 0.03 | bafetinib -0.041 | [6] -0.06

GYPA, A0A2R8Y7F9
inactive: alvocidib -0.218 | pictilisib -0.033 | [5] -0.562 | gandotinib 0.202 | bafetinib -0.029 | [6] 0.17

ISL2 (UniProt Q96A47)
active: [5] 0.609
inactive: alvocidib 0.36 | Tubastatin A 0.032 | [3] -0.042 | [4] 0.025 | pictilisib 0 | crizotinib 0.001 | duvelisib 0.006 | gandotinib -0.104 | doramapimod -0.074 | bafetinib -0.055 | [6] -0.096

GPLD1 (UniProt P80108)
Chain of UniProt P80108 (P80108 whole entry, looked up): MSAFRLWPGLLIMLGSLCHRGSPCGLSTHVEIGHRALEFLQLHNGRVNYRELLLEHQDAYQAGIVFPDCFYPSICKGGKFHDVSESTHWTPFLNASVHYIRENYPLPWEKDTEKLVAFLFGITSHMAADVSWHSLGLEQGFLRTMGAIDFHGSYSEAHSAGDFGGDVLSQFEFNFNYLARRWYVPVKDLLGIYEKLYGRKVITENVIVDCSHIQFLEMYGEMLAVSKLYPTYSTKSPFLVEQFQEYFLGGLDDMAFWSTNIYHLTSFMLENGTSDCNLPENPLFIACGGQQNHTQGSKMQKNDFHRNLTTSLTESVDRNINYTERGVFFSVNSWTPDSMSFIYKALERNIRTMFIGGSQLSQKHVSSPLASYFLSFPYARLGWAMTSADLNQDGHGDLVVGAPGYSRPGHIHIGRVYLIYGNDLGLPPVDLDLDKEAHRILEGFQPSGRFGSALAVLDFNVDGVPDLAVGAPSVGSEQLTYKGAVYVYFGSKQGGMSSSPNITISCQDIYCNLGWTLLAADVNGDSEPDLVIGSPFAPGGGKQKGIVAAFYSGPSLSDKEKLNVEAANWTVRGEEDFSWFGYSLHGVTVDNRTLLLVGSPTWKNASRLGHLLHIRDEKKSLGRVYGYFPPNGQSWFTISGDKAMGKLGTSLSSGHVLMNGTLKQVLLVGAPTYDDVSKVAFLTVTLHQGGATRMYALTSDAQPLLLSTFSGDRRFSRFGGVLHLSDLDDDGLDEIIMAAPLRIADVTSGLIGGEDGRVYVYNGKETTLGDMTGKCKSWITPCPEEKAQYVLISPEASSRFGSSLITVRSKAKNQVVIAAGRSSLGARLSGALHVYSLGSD
inactive: [4] -0.452 | crizotinib -0.108 | duvelisib -0.049 | doramapimod 0.081

HSPBAP1 (UniProt Q96EW2)
Chain of UniProt Q96EW2 (Q96EW2 whole entry, looked up): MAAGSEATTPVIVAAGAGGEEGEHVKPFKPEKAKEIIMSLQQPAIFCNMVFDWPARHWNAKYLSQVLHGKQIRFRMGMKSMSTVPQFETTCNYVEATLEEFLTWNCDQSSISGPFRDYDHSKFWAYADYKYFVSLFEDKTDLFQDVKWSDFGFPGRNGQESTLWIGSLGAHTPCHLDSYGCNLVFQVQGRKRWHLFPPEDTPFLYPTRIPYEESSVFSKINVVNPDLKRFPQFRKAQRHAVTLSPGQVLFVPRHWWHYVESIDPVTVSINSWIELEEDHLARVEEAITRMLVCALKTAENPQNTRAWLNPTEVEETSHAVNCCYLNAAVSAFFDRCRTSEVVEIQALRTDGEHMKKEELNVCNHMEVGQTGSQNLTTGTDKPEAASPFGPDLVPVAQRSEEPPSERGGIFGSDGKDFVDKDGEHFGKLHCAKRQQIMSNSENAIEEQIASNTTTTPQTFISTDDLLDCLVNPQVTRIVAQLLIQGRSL
active: [4] -0.547
inactive: alvocidib -0.094 | Tubastatin A -0.139 | [3] 0.02 | encorafenib 0.097 | [1] -0.154 | alisertib -0.113 | [2] -0.104 | gefitinib -0.005 | lapatinib -0.074 | pictilisib -0.014 | crizotinib -0.111 | [5] -0.076 | duvelisib 0.022 | gandotinib 0.15 | tozasertib -0.025 | doramapimod 0.125 | bafetinib 0.052 | [6] -0.141

HTT (UniProt P42858)
inactive: alvocidib 0 | Tubastatin A -0.195 | [3] 0.022 | defactinib 0.048 | [4] -0.043 | encorafenib 0.008 | [1] -0.003 | alisertib -0.005 | gefitinib -0.032 | pictilisib -0.028 | crizotinib -0.042 | [5] -0.012 | duvelisib -0.016 | gandotinib -0.124 | tozasertib 0.002 | doramapimod 0.006 | bafetinib -0.112 | [6] 0.094

IPP (UniProt Q9Y573)
Chain of UniProt Q9Y573 (Q9Y573 whole entry, looked up): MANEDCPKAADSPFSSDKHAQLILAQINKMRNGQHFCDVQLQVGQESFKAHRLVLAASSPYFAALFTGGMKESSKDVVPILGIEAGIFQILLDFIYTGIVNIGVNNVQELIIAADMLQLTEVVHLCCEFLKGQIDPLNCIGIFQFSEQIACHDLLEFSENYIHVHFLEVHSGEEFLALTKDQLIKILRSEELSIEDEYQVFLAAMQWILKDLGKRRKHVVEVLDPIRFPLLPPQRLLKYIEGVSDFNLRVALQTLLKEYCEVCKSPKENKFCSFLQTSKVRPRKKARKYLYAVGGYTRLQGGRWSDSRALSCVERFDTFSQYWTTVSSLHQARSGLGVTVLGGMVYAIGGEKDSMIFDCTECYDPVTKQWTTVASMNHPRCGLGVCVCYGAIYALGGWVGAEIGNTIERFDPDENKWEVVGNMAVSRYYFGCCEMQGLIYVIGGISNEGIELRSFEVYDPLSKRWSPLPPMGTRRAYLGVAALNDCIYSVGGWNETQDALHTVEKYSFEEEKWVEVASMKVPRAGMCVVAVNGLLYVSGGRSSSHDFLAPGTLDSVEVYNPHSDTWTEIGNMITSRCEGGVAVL
inactive: alvocidib 0.001 | Tubastatin A -0.075 | [3] -0.07 | defactinib 0.016 | [4] 0.029 | encorafenib -0.138 | [1] -0.171 | [2] 0.06 | lapatinib 0.04 | [5] 0.067 | duvelisib -0.016 | gandotinib -0.172 | tozasertib 0.078 | [6] 0.074

IRS2 (UniProt Q9Y4H2)
inactive: alvocidib -0.301 | Tubastatin A -0.254 | [3] -0.02 | [4] 0.275 | alisertib 0.068 | [2] 0.004 | gefitinib 0.08 | lapatinib -0.128 | pictilisib 0.023 | crizotinib -0.186 | duvelisib 0 | gandotinib 0.296 | doramapimod 0.019 | bafetinib 0.031 | [6] 0.307
active: [5] -0.578

GPN2 (UniProt Q9H9Y4)
inactive: alvocidib -0.034 | Tubastatin A -0.027 | [3] -0.004 | defactinib 0.112 | [4] -0.007 | encorafenib 0.19 | [1] -0.038 | alisertib 0.008 | [2] -0.038 | gefitinib -0.001 | lapatinib 0.041 | crizotinib 0.007 | [5] -0.035 | duvelisib 0.126 | gandotinib 0.068 | tozasertib 0.015 | doramapimod -0.005 | [6] 0.106

HNRNPM (UniProt M0QZM1)
inactive: defactinib 0.073 | [4] 0.128 | encorafenib 0.006 | [1] -0.025 | pictilisib 0.076 | crizotinib -0.07 | duvelisib -0.06 | tozasertib 0.075 | doramapimod -0.017 | bafetinib -0.243

H3-3A (UniProt P84243)
inactive: alvocidib 0.021 | [3] 0.063 | defactinib -0.04 | encorafenib 0.132 | [1] -0.034 | [2] -0.032 | lapatinib 0.028 | pictilisib -0.018 | crizotinib 0.046 | [5] 0 | gandotinib 0.016 | tozasertib -0.083 | doramapimod -0.062 | bafetinib -0.049 | [6] 0.03

KIAA0930 isoform 2 (UniProt Q6ICG6)
inactive: alvocidib -0.067 | Tubastatin A 0.077 | defactinib 0.03 | [4] -0.118 | encorafenib -0.089 | [1] -0.032 | alisertib 0.073 | [2] 0.013 | gefitinib -0.063 | lapatinib -0.068 | pictilisib 0.016 | crizotinib -0.067 | [5] -0.121 | duvelisib -0.037 | gandotinib 0.055 | tozasertib -0.015 | doramapimod 0.055 | bafetinib -0.051 | [6] 0.191

ITPR2 (UniProt Q14571)
inactive: Tubastatin A -0.03 | [3] 0.074 | [4] 0.239 | alisertib 0.001 | [2] 0.234 | gefitinib -0.019 | lapatinib -0.571 | duvelisib -0.004

HNRNPUL1 (UniProt M0R247)
inactive: alvocidib -0.042 | [3] -0.03 | pictilisib 0.038 | [5] 0.014 | gandotinib -0.014 | bafetinib 0.008 | [6] 0.034

HNRNPL, A0A3B3ITJ4
inactive: [2] 0.032 | lapatinib -0.011 | pictilisib -0.002 | bafetinib -0.083

IGFBP4 (UniProt P22692)
Chain of UniProt P22692 (P22692 whole entry, looked up): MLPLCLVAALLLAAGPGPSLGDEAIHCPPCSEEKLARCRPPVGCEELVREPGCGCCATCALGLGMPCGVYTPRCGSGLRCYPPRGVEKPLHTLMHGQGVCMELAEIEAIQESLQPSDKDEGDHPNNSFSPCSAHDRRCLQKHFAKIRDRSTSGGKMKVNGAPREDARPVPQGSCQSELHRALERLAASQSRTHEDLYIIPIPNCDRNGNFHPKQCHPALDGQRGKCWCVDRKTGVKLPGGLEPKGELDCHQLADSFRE
active: [2] 0.454
inactive: alvocidib -0.149 | Tubastatin A -0.083 | [3] 0.045 | [4] -0.084 | alisertib -0.005 | gefitinib 0.005 | lapatinib -0.007 | pictilisib 0.015 | crizotinib -0.042 | [5] 0 | duvelisib -0.029 | gandotinib 0.019 | doramapimod 0.014 | bafetinib -0.149 | [6] 0.095

KDM5B isoform 2 (UniProt Q9UGL1)
Chain of UniProt Q9UGL1 (Q9UGL1 whole entry, looked up): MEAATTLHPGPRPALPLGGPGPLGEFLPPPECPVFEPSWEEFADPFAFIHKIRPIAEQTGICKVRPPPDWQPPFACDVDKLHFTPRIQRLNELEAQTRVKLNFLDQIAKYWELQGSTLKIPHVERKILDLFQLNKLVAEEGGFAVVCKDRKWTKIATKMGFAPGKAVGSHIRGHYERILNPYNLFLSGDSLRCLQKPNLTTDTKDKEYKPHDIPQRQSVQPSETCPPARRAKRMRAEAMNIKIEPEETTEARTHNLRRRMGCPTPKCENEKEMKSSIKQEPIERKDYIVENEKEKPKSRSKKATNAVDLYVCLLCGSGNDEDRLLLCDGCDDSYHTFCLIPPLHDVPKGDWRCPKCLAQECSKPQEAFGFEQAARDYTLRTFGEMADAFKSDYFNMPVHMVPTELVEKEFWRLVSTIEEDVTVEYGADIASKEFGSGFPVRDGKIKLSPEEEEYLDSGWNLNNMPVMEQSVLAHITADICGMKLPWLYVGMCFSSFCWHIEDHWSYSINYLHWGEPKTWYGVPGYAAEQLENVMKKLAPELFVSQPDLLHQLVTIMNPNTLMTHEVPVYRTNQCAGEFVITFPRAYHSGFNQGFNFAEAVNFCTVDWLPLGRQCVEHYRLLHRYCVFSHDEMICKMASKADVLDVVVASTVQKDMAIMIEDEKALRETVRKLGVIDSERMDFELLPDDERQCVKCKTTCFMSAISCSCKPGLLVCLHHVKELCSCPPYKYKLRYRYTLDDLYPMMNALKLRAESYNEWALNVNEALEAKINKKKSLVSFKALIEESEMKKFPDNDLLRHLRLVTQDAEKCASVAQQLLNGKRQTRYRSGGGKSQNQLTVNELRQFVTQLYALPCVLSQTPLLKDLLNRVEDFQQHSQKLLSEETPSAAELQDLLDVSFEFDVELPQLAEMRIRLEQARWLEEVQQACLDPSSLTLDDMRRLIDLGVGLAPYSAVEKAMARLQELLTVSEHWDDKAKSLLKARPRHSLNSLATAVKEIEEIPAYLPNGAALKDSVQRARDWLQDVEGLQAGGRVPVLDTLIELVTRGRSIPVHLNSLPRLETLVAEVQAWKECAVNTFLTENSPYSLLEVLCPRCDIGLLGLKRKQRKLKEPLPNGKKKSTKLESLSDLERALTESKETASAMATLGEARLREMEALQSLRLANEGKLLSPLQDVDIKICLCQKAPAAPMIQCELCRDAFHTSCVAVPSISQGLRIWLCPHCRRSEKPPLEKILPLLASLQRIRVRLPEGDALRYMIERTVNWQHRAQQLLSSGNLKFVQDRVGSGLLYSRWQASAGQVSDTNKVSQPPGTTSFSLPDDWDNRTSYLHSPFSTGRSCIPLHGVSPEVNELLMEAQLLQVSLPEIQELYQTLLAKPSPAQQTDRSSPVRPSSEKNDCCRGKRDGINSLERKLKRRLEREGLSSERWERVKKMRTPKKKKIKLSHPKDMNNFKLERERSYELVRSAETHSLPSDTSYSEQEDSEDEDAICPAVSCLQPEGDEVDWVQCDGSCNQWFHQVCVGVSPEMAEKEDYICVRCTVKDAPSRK
inactive: alvocidib -0.048 | Tubastatin A 0.021 | [3] -0.007 | defactinib 0.08 | [4] 0.307 | encorafenib -0.094 | [1] 0.075 | [2] 0.014 | lapatinib -0.006 | pictilisib -0.041 | crizotinib -0.02 | [5] -0.003 | duvelisib 0 | gandotinib 0.257 | tozasertib 0.13 | doramapimod -0.033 | bafetinib -0.013 | [6] 0.29

IGF2BP2 isoform 6 (UniProt Q9Y6M1)
inactive: [2] 0.289 | lapatinib 0.084

ITPRIP (UniProt Q8IWB1)
Chain of UniProt Q8IWB1 (Q8IWB1 whole entry, looked up): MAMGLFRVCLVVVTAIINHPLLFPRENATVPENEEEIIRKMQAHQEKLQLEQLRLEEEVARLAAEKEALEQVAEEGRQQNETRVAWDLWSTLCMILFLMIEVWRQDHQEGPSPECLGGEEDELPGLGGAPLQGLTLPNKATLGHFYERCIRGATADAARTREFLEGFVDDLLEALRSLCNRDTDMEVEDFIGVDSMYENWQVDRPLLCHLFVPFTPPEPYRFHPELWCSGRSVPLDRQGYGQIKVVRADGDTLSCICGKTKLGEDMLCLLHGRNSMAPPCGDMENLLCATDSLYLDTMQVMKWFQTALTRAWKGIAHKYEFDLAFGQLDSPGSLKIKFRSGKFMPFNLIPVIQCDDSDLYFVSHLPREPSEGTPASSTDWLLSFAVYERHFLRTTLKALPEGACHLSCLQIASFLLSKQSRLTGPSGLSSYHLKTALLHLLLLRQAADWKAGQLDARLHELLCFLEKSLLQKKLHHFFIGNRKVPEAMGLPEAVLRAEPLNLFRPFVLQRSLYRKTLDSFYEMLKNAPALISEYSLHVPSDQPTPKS
inactive: [4] -0.268 | duvelisib 0.179
active: [3] 0.994
